Laboratory results as given in PubChem BioAssay AID1159580 (chemical genetic matrix, 2015).
Among all 5,500 compounds or so, about 2,000 (36%) were called active. Another 18% or so got no clear call; they are omitted. Rule as the data show it: active = normalized growth mostly below about 0.91 (no sharp cut-off); inconclusive = no clear call, values can overlap the other calls; inactive = mostly above about 0.92. The list shows a part of the results.

Test: chemical genetic growth profiling, strain panel (AID 1159580);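 also: tested at 20 µM; growth read once vehicle control cultures reached saturation at 30 °C; 1 = growth at the plate median or of vehicle wells; lower values mean less growth of the strain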
Conditions: growth OD

COc1ccc(-c2cc(=O)c3c(O)cc(O)cc3o2)cc1
normalized growth (S. cerevisiae deletion strains, locus YJR075W, strain HOC1, hits give low values): 0.976 (inactive) | normalized growth (S. cerevisiae deletion strains, locus YKL009W, strain mrt4, hits give low values): 0.94 (inactive) | normalized growth (S. cerevisiae deletion strains, locus YKL068W, hits give low values): 0.979 (inactive) | normalized growth (S. cerevisiae deletion strains, locus YKL085W, strain MDH1 (second series), hits give low values): 0.98 (inactive) | normalized growth (S. cerevisiae deletion strains, locus YKL085W, strain MDH1, hits give low values): 0.98 (inactive) | normalized growth (S. cerevisiae deletion strains, locus YKL160W, strain elf1, hits give low values): 0.928 (inactive) | normalized growth (S. cerevisiae deletion strains, locus YKL190W, strain CNB1, hits give low values): 0.985 (inactive) | normalized growth (S. cerevisiae deletion strains, locus YKR001C, strain vps1, hits give low values): 0.991 (inactive) | normalized growth (S. cerevisiae deletion strains, locus YKR026C, strain gcn3, hits give low values): 0.994 (inactive) | normalized growth (S. cerevisiae deletion strains, locus YKR091W, strain srl3, hits give low values): 0.997 (inactive) | normalized growth (S. cerevisiae deletion strains, locus YLL001W, strain dnm1, hits give low values): 0.954 (inactive) | normalized growth (S. cerevisiae deletion strains, locus YLL026W, hits give low values): 0.997 (inactive) | normalized growth (S. cerevisiae deletion strains, locus YLL041C, strain sdh2, hits give low values): 0.996 (inactive) | normalized growth (S. cerevisiae deletion strains, locus YLR027C, strain aat2, hits give low values): 0.97 (inactive) | normalized growth (S. cerevisiae deletion strains, locus YLR039C, strain RIC1, hits give low values): 0.975 (inactive) | normalized growth (S. cerevisiae deletion strains, locus YLR058C, strain SHM2, hits give low values): 0.998 (inactive) | normalized growth (S. cerevisiae deletion strains, locus YLR102C, strain apc9, hits give low values): 0.984 (inactive) | normalized growth (S. cerevisiae deletion strains, locus YLR113W, strain HOG1, hits give low values): 0.694 (active) | normalized growth (S. cerevisiae deletion strains, locus YLR221C, strain rsa3, hits give low values): 0.986 (inactive) | normalized growth (S. cerevisiae deletion strains, locus YLR258W, strain gsy2, hits give low values): 0.97 (inactive) | normalized growth (S. cerevisiae deletion strains, locus YLR262C, strain YPT6 (second series), hits give low values): 0.908 (inactive) | normalized growth (S. cerevisiae deletion strains, locus YLR262C, strain YPT6, hits give low values): 0.92 (inactive) | normalized growth (S. cerevisiae deletion strains, locus YLR268W, strain sec22, hits give low values): 0.985 (inactive) | normalized growth (S. cerevisiae deletion strains, locus YLR320W, strain mms22, hits give low values): 0.97 (inactive) | normalized growth (S. cerevisiae deletion strains, locus YLR330W, strain CHS5, hits give low values): 0.989 (inactive) | normalized growth (S. cerevisiae deletion strains, locus YLR342W, strain FKS1 (second series), hits give low values): 1.11 (inactive) | normalized growth (S. cerevisiae deletion strains, locus YLR342W, strain FKS1, hits give low values): 1.01 (inactive) | normalized growth (S. cerevisiae deletion strains, locus YLR357W, strain rsc2, hits give low values): 1.01 (inactive) | normalized growth (S. cerevisiae deletion strains, locus YLR370C, strain arc18, hits give low values): 0.98 (inactive) | normalized growth (S. cerevisiae deletion strains, locus YLR371W, strain rom2, hits give low values): 0.99 (inactive) | normalized growth (S. cerevisiae deletion strains, locus YLR384C, strain iki3, hits give low values): 1.02 (inactive) | normalized growth (S. cerevisiae deletion strains, locus YLR418C, strain cdc73, hits give low values): 0.957 (inactive) | normalized growth (S. cerevisiae deletion strains, locus YML016C, strain PPZ1, hits give low values): 1.02 (inactive) | normalized growth (S. cerevisiae deletion strains, locus YML032C, strain rad52, hits give low values): 1 (inactive) | normalized growth (S. cerevisiae deletion strains, locus YML120C, strain ndi1, hits give low values): 0.952 (inactive) | normalized growth (S. cerevisiae deletion strains, locus YML124C, strain tub3, hits give low values): 0.99 (inactive) | normalized growth (S. cerevisiae deletion strains, locus YMR058W, strain fet3, hits give low values): 0.983 (inactive) | normalized growth (S. cerevisiae deletion strains, locus YMR078C, strain ctf18, hits give low values): 0.981 (inactive) | normalized growth (S. cerevisiae deletion strains, locus YMR125W, strain sto1, hits give low values): 0.979 (inactive) | normalized growth (S. cerevisiae deletion strains, locus YMR129W, hits give low values): 0.991 (inactive) | normalized growth (S. cerevisiae deletion strains, locus YMR205C, strain PFK2, hits give low values): 0.968 (inactive) | normalized growth (S. cerevisiae deletion strains, locus YMR223W, strain ubp8, hits give low values): 0.982 (inactive) | normalized growth (S. cerevisiae deletion strains, locus YMR231W, strain pep5, hits give low values): 1.01 (inactive) | normalized growth (S. cerevisiae deletion strains, locus YMR263W, strain SAP30, hits give low values): 0.975 (inactive) | normalized growth (S. cerevisiae deletion strains, locus YMR307W, strain GAS1, hits give low values): 1.21 (inactive) | normalized growth (S. cerevisiae deletion strains, locus YNL067W, strain RPL9B, hits give low values): 0.946 (inactive) | normalized growth (S. cerevisiae deletion strains, locus YNL071W, strain lat1, hits give low values): 0.952 (inactive) | normalized growth (S. cerevisiae deletion strains, locus YNL183C, strain NPR1, hits give low values): 0.784 (active) | normalized growth (S. cerevisiae deletion strains, locus YNL209W, strain ssb2, hits give low values): 0.967 (inactive) | normalized growth (S. cerevisiae deletion strains, locus YNL233W, strain BNI4, hits give low values): 0.984 (inactive) | normalized growth (S. cerevisiae deletion strains, locus YNL248C, strain rpa49, hits give low values): 1.03 (inactive) | normalized growth (S. cerevisiae deletion strains, locus YNL250W, strain rad50, hits give low values): 0.966 (inactive) | normalized growth (S. cerevisiae deletion strains, locus YNL271C, strain bni1, hits give low values): 0.98 (inactive) | normalized growth (S. cerevisiae deletion strains, locus YNL298W, strain CLA4, hits give low values): 0.994 (inactive) | normalized growth (S. cerevisiae deletion strains, locus YNL307C, strain MCK1, hits give low values): 0.978 (inactive) | normalized growth (S. cerevisiae deletion strains, locus YNL322C, strain KRE1 (second series), hits give low values): 0.984 (inactive) | normalized growth (S. cerevisiae deletion strains, locus YNR049C, strain mso1, hits give low values): 0.994 (inactive) | normalized growth (S. cerevisiae deletion strains, locus YNR052C, strain pop2, hits give low values): 0.973 (inactive) | normalized growth (S. cerevisiae deletion strains, locus YOL012C, strain htz1): 0.966 (inactive) | normalized growth (S. cerevisiae deletion strains, locus YOL147C, strain pex11, hits give low values): 0.99 (inactive) | normalized growth (S. cerevisiae deletion strains, locus YOR001W, strain rrp6, hits give low values): 1 (inactive) | normalized growth (S. cerevisiae deletion strains, locus YOR061W, strain CKA2, hits give low values): 0.991 (inactive) | normalized growth (S. cerevisiae deletion strains, locus YOR069W, strain VPS5, hits give low values): 1 (inactive) | normalized growth (S. cerevisiae deletion strains, locus YOR070C, strain gyp1, hits give low values): 0.968 (inactive) | normalized growth (S. cerevisiae deletion strains, locus YOR080W, strain dia2, hits give low values): 1 (inactive) | normalized growth (S. cerevisiae deletion strains, locus YOR083W, strain WHI5, hits give low values): 0.917 (inactive) | normalized growth (S. cerevisiae deletion strains, locus YOR106W, strain vam3, hits give low values): 0.93 (inactive) | normalized growth (S. cerevisiae deletion strains, locus YOR136W, strain idh2, hits give low values): 0.984 (inactive) | normalized growth (S. cerevisiae deletion strains, locus YOR144C, strain elg1, hits give low values): 1 (inactive) | normalized growth (S. cerevisiae deletion strains, locus YOR184W, strain ser1, hits give low values): 0.978 (inactive) | normalized growth (S. cerevisiae deletion strains, locus YOR231W, strain MKK1, hits give low values): 0.869 (inactive) | normalized growth (S. cerevisiae deletion strains, locus YOR265W, strain rbl2, hits give low values): 0.984 (inactive) | normalized growth (S. cerevisiae deletion strains, locus YOR270C, strain vph1, hits give low values): 0.95 (inactive) | normalized growth (S. cerevisiae deletion strains, locus YOR290C, strain snf2, hits give low values): 0.868 (inactive) | normalized growth (S. cerevisiae deletion strains, locus YOR316C, strain cot1, hits give low values): 0.987 (inactive) | normalized growth (S. cerevisiae deletion strains, locus YPL051W, strain arl3, hits give low values): 0.963 (inactive) | normalized growth (S. cerevisiae deletion strains, locus YPL055C, strain LGE1, hits give low values): 0.982 (inactive) | normalized growth (S. cerevisiae deletion strains, locus YPL078C, strain atp4, hits give low values): 0.92 (inactive) | normalized growth (S. cerevisiae deletion strains, locus YPL106C, strain sse1, hits give low values): 0.946 (inactive) | normalized growth (S. cerevisiae deletion strains, locus YPL240C, strain hsp82, hits give low values): 0.994 (inactive) | normalized growth (S. cerevisiae deletion strains, locus YPL241C, strain CIN2, hits give low values): 0.999 (inactive) | normalized growth (S. cerevisiae deletion strains, locus YPL256C, strain CLN2, hits give low values): 0.756 (active) | normalized growth (S. cerevisiae deletion strains, locus YPR119W, strain clb2, hits give low values): 0.983 (inactive) | normalized growth (S. cerevisiae deletion strains, locus YPR141C, strain kar3, hits give low values): 0.985 (inactive) | normalized growth (S. cerevisiae deletion strains, locus YPR163C, strain tif3, hits give low values): 0.991 (inactive) | normalized growth (S. cerevisiae deletion strains, locus YPR167C, strain met16, hits give low values): 0.985 (inactive) | normalized growth (S. cerevisiae deletion strains, strain wtn01, hits give low values): 1 (inactive) | normalized growth (S. cerevisiae strains, strain wild type, hits give low values): 0.991 (inactive)
